The source of these data is PubChem BioAssay (NCI).

This is part of a sample that, as a whole, favours compounds with a hit. Of some 83,000 tested, about 20% had one in any assay.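 Cell lines were cultured in 96-well plates, exposed to a single compound concentration, and assessed for percent growth 48 hours later.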 A number with no mark means an inactive call. Calls of active or inactive are those of the source. Rule for the calls: active = growth percent below 10; inactive = the rest.

Common to all, as to assay: NCI-60 one-dose screen, 48 h (100 = growth as untreated, 0 = no growth, -100 = all killed)
One assay concerns NCI-H23 lung. Particulars: 10 µM unless noted.
A further assay concerns NCI-H460 lung. Particulars: 10 µM unless noted.
A further assay deals with A549/ATCC NSCLC. Particulars: 10 µM unless noted.
The subject of another assay is RXF 393 renal. Particulars: 10 µM unless noted.
For the next assay, the system named is SF-295 CNS. The note with it: 10 µM unless noted.
Another assay relates to UACC-257 melanoma. Particulars: 10 µM unless noted.
Another assay relates to U251 CNS. The note with it: 10 µM unless noted.
A further assay relates to LOX IMVI melanoma. The note with it: 10 µM unless noted.
The subject of another assay is SK-MEL-28 melanoma. Particulars: 10 µM unless noted.
The test system of the next assay is UO-31 renal. The note with it: 10 µM unless noted.
A further assay has as its system TK-10 renal. The note with it: 10 µM unless noted.
The next assay concerns A498 renal. Particulars: 10 µM unless noted.
A further assay relates to HL-60(TB) leukemia. Particulars: 10 µM unless noted.
The next assay deals with SR leukemia. Particulars: 10 µM.
The subject of another assay is OVCAR-4 ovarian. The note with it: 10 µM unless noted.
The next assay has as its system BT-549 breast. Particulars: 10 µM.
For the next assay, the system named is HCC-2998 colon. The note with it: 10 µM unless noted.
The next assay has as its system HOP-62 NSCLC. The note with it: 10 µM unless noted.
The subject of another assay is K-562 leukemia. Particulars: 10 µM unless noted.
For the next assay, the system named is SK-MEL-2 melanoma. The note with it: 10 µM unless noted.

Regarding `OC1CCCCC1N1CCC(c2ccccc2)CC1` (configuration not stated), the growth was 100% in the assay on NCI-H23 lung; 109% in the assay on NCI-H460 lung; 106% in the assay with A549/ATCC NSCLC; 124% in the assay with RXF 393 renal; 98.5% in the assay on SF-295 CNS; 109% with UACC-257 melanoma. In addition, the growth is 105% in the assay with U251 CNS; 99.4% with LOX IMVI melanoma; 103% in the assay on SK-MEL-28 melanoma; 82.5% in the assay on UO-31 renal; 99% in the assay with TK-10 renal; 89.4% in the assay with A498 renal. The growth in the assay with HL-60(TB) leukemia is 86.2%; in the assay on SR leukemia, 94%; in the assay on OVCAR-4 ovarian, 109%; in the assay on BT-549 breast, 97.6%; in the assay on HCC-2998 colon, 93.2%.

Turning to `ClCCN(CCCl)C(c1ccccc1)c1ccc(Cl)cc1` (configuration not stated), the growth in the assay on NCI-H23 lung was 77.3%; with HOP-62 NSCLC, 108%; in the assay on A549/ATCC NSCLC it was 88.9%; in the assay on K-562 leukemia it was 42.6%; in the assay on RXF 393 renal, 88.4%; in the assay with SF-295 CNS, 75.5%. For the same compound, the growth with UACC-257 melanoma is 90.9%; in the assay with U251 CNS, 82.6%; in the assay with LOX IMVI melanoma, 81.3%; in the assay with SK-MEL-28 melanoma it was 102%; in the assay with UO-31 renal it was 104%; with TK-10 renal, 81.1%. Besides, the growth in the assay with HL-60(TB) leukemia is 15.1%; in the assay on SR leukemia, 5.67% (active); in the assay with OVCAR-4 ovarian, 96.9%; with BT-549 breast, 93.7%; in the assay on HCC-2998 colon, 68.6%.

Consider `C[C@]12C[C@H](O)[C@H]3[C@@H](CCC4=CC(=O)CC[C@@]43C)[C@@H]1CC[C@@H]2O`, for which the growth in the assay with NCI-H23 lung is 103%; in the assay on HOP-62 NSCLC it was 105%; in the assay on NCI-H460 lung it was 108%; in the assay with K-562 leukemia it was 104%; in the assay on RXF 393 renal it was 109%; in the assay on SF-295 CNS, 85.6%. The growth in the assay on LOX IMVI melanoma is 96%; in the assay with SK-MEL-28 melanoma, 106%; with UO-31 renal, 77.7%; in the assay on A498 renal, 116%; with HL-60(TB) leukemia, 105%; in the assay with SR leukemia it was 97.4%. Further, the growth was 104% with OVCAR-4 ovarian, 104% in the assay on BT-549 breast and 95.3% with HCC-2998 colon.

As to `CNC(=O)Oc1cccc(OC)c1`, the growth in the assay with NCI-H23 lung is 101%; in the assay with NCI-H460 lung it was 115%; in the assay on A549/ATCC NSCLC it was 106%; with RXF 393 renal, 111%; with SF-295 CNS it was 121%; in the assay on UACC-257 melanoma it was 112%. The growth in the assay with U251 CNS was 110%; in the assay with LOX IMVI melanoma, 100%; with SK-MEL-2 melanoma, 89.8%; in the assay on UO-31 renal it was 97.5%; in the assay on TK-10 renal, 125%; with A498 renal it was 87.8%. Moreover, the results for the growth in the assay on OVCAR-4 ovarian, in the assay with BT-549 breast and with HCC-2998 colon were 105%, 103% and 105%, respectively.

`CC[CH2][Pb]([CH2]CC)([CH2]CC)[O]C(=O)C(F)(F)F`: the growth in the assay with NCI-H23 lung is -46.4% (active); in the assay on HOP-62 NSCLC, -84.3% (active); with NCI-H460 lung, -71.6% (active); in the assay on K-562 leukemia it was 2.17% (active); in the assay with RXF 393 renal, -73.9% (active); in the assay on SF-295 CNS, -87.6% (active). For the same compound, the growth was -87.4% (active) with U251 CNS; -82.3% (active) with LOX IMVI melanoma; -97.2% (active) with SK-MEL-28 melanoma; -87.7% (active) in the assay on SK-MEL-2 melanoma; -100% (active) with UO-31 renal; -97.6% (active) in the assay on A498 renal. Also, the growth in the assay on HL-60(TB) leukemia was -29.7% (active); in the assay with OVCAR-4 ovarian, -97.4% (active); with BT-549 breast it was -95.3% (active); with HCC-2998 colon, -84.4% (active).

Turning to `COc1ccc(NP2(=O)OCC(C)(N)CO2)cc1` (configuration not stated), the growth in the assay on NCI-H23 lung was 92%; in the assay with NCI-H460 lung, 108%; with A549/ATCC NSCLC, 93.6%; in the assay with K-562 leukemia it was 88.9%; in the assay on RXF 393 renal, 104%; in the assay on UACC-257 melanoma, 97.6%. Besides, the growth with LOX IMVI melanoma was 89.4%; in the assay with SK-MEL-2 melanoma it was 108%; with UO-31 renal, 75.6%; in the assay with TK-10 renal, 93.2%; with HL-60(TB) leukemia, 95%; in the assay on SR leukemia, 88.7%. The figures for the growth with OVCAR-4 ovarian, in the assay on BT-549 breast and with HCC-2998 colon were 110%, 77% and 109%, respectively.

For the compound `COC[CH2][Hg][C]#[C][Hg][CH2]COC`, the growth is 71% with NCI-H23 lung; 98.5% in the assay with HOP-62 NSCLC; 94.4% in the assay on NCI-H460 lung; 99.1% in the assay with A549/ATCC NSCLC; 96.7% in the assay on K-562 leukemia; 59.4% in the assay with RXF 393 renal. The growth is 105% with UACC-257 melanoma; 17.5% in the assay on LOX IMVI melanoma; 90.1% in the assay on SK-MEL-28 melanoma; 41.9% in the assay on SK-MEL-2 melanoma; 92.8% in the assay on UO-31 renal; 119% in the assay on TK-10 renal. For the same compound, the growth in the assay on A498 renal was 103%; in the assay with HL-60(TB) leukemia, 89.3%; in the assay with SR leukemia, 8.96% (active); in the assay with OVCAR-4 ovarian, 61.2%; in the assay on BT-549 breast, 111%; with HCC-2998 colon, 103%.

In the case of `CO[C@@H](c1ccccc1Cl)[C@H](C)OC(N)=O`, the growth was 96.1% with HOP-62 NSCLC; 105% in the assay on NCI-H460 lung; 98.4% in the assay with A549/ATCC NSCLC; 104% in the assay on K-562 leukemia; 113% with RXF 393 renal; 95.8% in the assay with SF-295 CNS. Also, the growth with UACC-257 melanoma is 91.7%; in the assay on U251 CNS, 94.1%; in the assay on LOX IMVI melanoma, 98.1%; in the assay with SK-MEL-28 melanoma, 102%; in the assay on SK-MEL-2 melanoma, 107%; with UO-31 renal, 85.7%. For the same compound, the growth was 97.6% in the assay with TK-10 renal; 96.3% in the assay with A498 renal; 106% in the assay on HL-60(TB) leukemia; 111% in the assay on SR leukemia; 112% in the assay on OVCAR-4 ovarian; 97.2% with BT-549 breast. The growth with HCC-2998 colon is 91.5%.

In the case of `N#CC(C#N)=Cc1ccc2ccccc2c1`, the growth with NCI-H23 lung was 100%; in the assay with HOP-62 NSCLC, 113%; in the assay with A549/ATCC NSCLC it was 107%; in the assay on K-562 leukemia, 102%; in the assay with RXF 393 renal, 96.5%; in the assay on SF-295 CNS, 111%. For the same compound, the growth was 108% in the assay on UACC-257 melanoma; 104% with U251 CNS; 84% with LOX IMVI melanoma; 113% in the assay on SK-MEL-28 melanoma; 102% in the assay with SK-MEL-2 melanoma; 111% in the assay on TK-10 renal. Also, the results for the growth in the assay with HL-60(TB) leukemia, in the assay with OVCAR-4 ovarian and in the assay with BT-549 breast were 96.4%, 110% and 100%, respectively.

Turning to `COc1ccc(CN2CCN(Cc3ccccc3)CC2)c(O)c1`, the growth was 94.8% with NCI-H23 lung; 93.4% in the assay with HOP-62 NSCLC; 97% in the assay on NCI-H460 lung; 97.4% in the assay on A549/ATCC NSCLC; 74.3% in the assay with K-562 leukemia; 105% with RXF 393 renal. Besides, the growth was 99.8% with SF-295 CNS; 105% in the assay on UACC-257 melanoma; 95.1% with U251 CNS; 92.1% in the assay with LOX IMVI melanoma; 115% in the assay on SK-MEL-28 melanoma; 89.9% in the assay on SK-MEL-2 melanoma. Besides, the growth is 68.7% in the assay on UO-31 renal; 100% with TK-10 renal; 95.5% in the assay with A498 renal; 91.9% in the assay on HL-60(TB) leukemia; 73.5% in the assay on SR leukemia; 99.8% in the assay on OVCAR-4 ovarian. In addition, the growth with BT-549 breast is 92%; with HCC-2998 colon, 89.4%.
